Mdm2 MdmX PPI: inhibitors of human Mdm2-MdmX association, primary screen, cell-based, luminescence, split luciferase, SaOS-2, uHTS; Protein Mdm4 (Homo sapiens) + E3 ubiquitin-protein ligase Mdm2 (Homo sapiens), …; inhibition, % at 8 µM; SaOS-2 split-luciferase Mdm2/MdmX complementation; actives 3% (n = 330,000); AID 485346, 2010;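 active = inhibition of at least 50% at 8 µM in the primary screen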
Target sequence (O15151 whole entry, looked up): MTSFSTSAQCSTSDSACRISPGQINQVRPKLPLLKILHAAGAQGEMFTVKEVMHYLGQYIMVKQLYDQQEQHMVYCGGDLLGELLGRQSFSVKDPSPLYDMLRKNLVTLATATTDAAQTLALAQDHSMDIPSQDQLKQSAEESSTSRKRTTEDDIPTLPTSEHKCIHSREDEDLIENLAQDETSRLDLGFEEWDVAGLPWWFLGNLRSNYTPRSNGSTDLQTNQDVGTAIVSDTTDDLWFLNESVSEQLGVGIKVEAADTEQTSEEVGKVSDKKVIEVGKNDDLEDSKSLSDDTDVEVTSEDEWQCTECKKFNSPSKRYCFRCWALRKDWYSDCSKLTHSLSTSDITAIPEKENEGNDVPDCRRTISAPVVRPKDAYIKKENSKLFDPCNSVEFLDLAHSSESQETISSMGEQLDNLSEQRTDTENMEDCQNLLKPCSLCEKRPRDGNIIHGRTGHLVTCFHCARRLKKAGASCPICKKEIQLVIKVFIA
Target sequence (Q00987 whole entry, looked up): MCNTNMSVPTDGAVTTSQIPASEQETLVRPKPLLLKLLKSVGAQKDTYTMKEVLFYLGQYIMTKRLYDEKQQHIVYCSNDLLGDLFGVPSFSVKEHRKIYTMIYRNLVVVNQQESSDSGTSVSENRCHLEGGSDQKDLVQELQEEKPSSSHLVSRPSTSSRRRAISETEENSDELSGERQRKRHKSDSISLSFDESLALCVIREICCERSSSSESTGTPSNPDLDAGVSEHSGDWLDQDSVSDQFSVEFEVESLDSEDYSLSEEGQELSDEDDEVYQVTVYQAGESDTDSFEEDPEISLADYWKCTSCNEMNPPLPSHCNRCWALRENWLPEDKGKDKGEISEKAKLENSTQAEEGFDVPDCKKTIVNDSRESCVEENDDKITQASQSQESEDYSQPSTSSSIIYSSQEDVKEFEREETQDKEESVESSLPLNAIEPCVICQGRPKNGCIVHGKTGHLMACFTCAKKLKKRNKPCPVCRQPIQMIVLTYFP
Jurkat NFkB inh: inhibitors of induced NF-kB luciferase reporter, primary screen, TCR NF-kB activation inhibitor project, cell-based, luminescence, uHTS; Jurkat, PMA/ionomycin-induced NF-kB luciferase reporter; inhibition, % at 4 µM; actives 0.53% (n = 330,000); AID 435003, 2010; in the data active = inhibition above about 50%
Beta cell apopt: inhibitors of cytokine-induced beta cell apoptosis, primary screen, luminescence. protection from apoptosis, % (concentration not given with the values). INS-1E cytokine-induced death, ATP luminescence, 48 h; percent of positive-control rescue, neutral wells zero. actives 0.8% (n = 300,000). AID 435005, 2010;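 active = Every replicate reaches about 75%, or at least half do and their mean reaches it too, limit read from the data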;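 also: higher means more ATP so stronger rescue from cytokine killing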
Gli-Sufu antag: Gli-Sufu pathway antagonists, primary screen, luciferase luminescence, Sufu-KO-LIGHT cells, uHTS. Sufu-KO-LIGHT fibroblasts, Gli luciferase reporter luminescence. inhibition, % at 5 µM. actives 0.74% (n = 340,000). AID 588413, 2011;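 active = inhibition above about 55%, limit read from the data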
697 NFkB inh: inhibitors of PMA/ionomycin-induced NF-kB reporter, 697 cells, primary screen, B-cell NF-kB inhibitor project, cell-based, luminescence, uHTS; 697 B-cell NF-kB luciferase reporter, 16 h; inhibition, % at 4 µM; actives 0.33% (n = 330,000); AID 435022, 2010; in the data active = inhibition above about 35%
Jurkat NFkB conf: PMA/ionomycin-induced NF-kB reporter inhibitors, Jurkat retest, confirmation, T-cell NF-kB inhibitor project, cell-based, luminescence, single concentration; shares compounds with Jurkat NFkB inh; Jurkat NF-kB luciferase, 16 h; inhibition, % at 4 µM; actives 27% (n = 2,700); AID 435020, 2010;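 active = inhibition reaching about 45% at 4 µM in either replicate, limit read from the data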
697 NFkB conf: PMA/ionomycin-induced NF-kB reporter inhibitors, 697 retest, confirmation, B-cell NF-kB inhibitor project, cell-based, luminescence, single concentration | shares compounds with 697 NFkB inh | 697 B-cell NF-kB luciferase, 16 h | inhibition, % at 4 µM | actives 35% (n = 2,000) | AID 449746, 2010; in the data active = inhibition mostly above about 28%, no sharp cut-off; inactive = mostly below about 22%
Large screens that a line does not name were inactive (follow-up assays come after a bar, where shown). Only some compounds are listed: those with a hit (about 4% of all), similar ones and a draw of the others.

O=C(c1n[nH]c(=O)c2ccccc12)N1CCC2(CC1)OCCO2	none
Cc1cc(OCC(=O)N2CCC(C(=O)O)CC2)c2c3c(c(=O)oc2c1)CCCC3	none (no result: Beta cell apopt)
C/C=C/CC#N	none
CC(C)(C)n1cc(C(=O)c2ccc3ccccc3c2O)cn1	none | Jurkat NFkB conf inactive | 697 NFkB conf inactive
C/C=C(\C)C(=O)N[C@@H](c1ccccc1)[C@@H](O)C(=O)O[C@H]1C[C@@]2(O)[C@@H](OC(=O)c3ccccc3)C3[C@](C)(C(=O)[C@H](OC(C)=O)C(=C1C)C2(C)C)[C@H](O)C[C@H]1OC[C@@]31OC(C)=O (some centres not stated)	Jurkat NFkB inh 72.0 | Jurkat NFkB conf 72.9
CCOC(=O)c1cc2c(cn1)[C@H](CCO)NC2	none (no result: Mdm2 MdmX PPI, Jurkat NFkB inh, Beta cell apopt, 697 NFkB inh)
Cc1cccc(-n2c(O)c(/C=C/C=Nc3ccccc3)c(=O)[nH]c2=O)c1	none
COC(=O)C1=C(c2ccc(F)cc2OCc2ccccc2)C[C@@H]2CC[C@H]1N2C(=O)NCc1ccccc1	none
Cc1ccc(O)c(CN2CCC3CCC(C3)C2)c1 (configuration not stated)	none (no result: Mdm2 MdmX PPI, Jurkat NFkB inh, Beta cell apopt, 697 NFkB inh)
O=[N+]([O-])c1cccc2c([As](=O)(O)O)cccc12	none
COc1ccccc1-n1c(/C=C/c2ccc(O)cc2)nc2ccccc2c1=O	none | Jurkat NFkB conf inactive
CC(=O)OC12COC1CC(O)C1(C)C(=O)C(O)C3=C(C)C(O)CC(O)(C(OC(=O)c4ccccc4)C21)C3(C)C (configuration not stated)	none (no result: Mdm2 MdmX PPI, Jurkat NFkB inh, Beta cell apopt, 697 NFkB inh)
Nc1ccc(CCN2CCN(c3cccc(C(F)(F)F)c3)CC2)cc1	Jurkat NFkB inh 60.4 | Jurkat NFkB conf inactive
CC1CC(C)CN(C(=O)COC(=O)c2cn(C)c3ccccc23)C1 (configuration not stated)	none
COC(=O)[C@]12OC[C@]34C([C@@H](O)[C@@H]1O)[C@]1(C)CC(=O)C(O)=C(C)[C@@H]1C[C@H]3OC(=O)[C@H](O)[C@@H]24 (some centres not stated)	Jurkat NFkB inh 65.8 | Jurkat NFkB conf 86.3
CC1=CC(=C2C(=O)NC(=S)NC2=O)C=C(C(F)(F)F)N1CCc1ccccc1	Jurkat NFkB inh 50.0 (no result: Gli-Sufu antag) | Jurkat NFkB conf inactive
COc1cc2c(cc1O)[C@@H]1Cc3ccc(OC)c(O)c3CN1CC2	Jurkat NFkB inh 58.1 | Jurkat NFkB conf inactive
COC1=CC(=O)[C@]2(C=C1OC)OC[C@@H]1Oc3c(ccc4c3C=CC(C)(C)O4)C(=O)[C@@H]12	Jurkat NFkB inh 52.4, Beta cell apopt 125.9, Gli-Sufu antag 84.6, 697 NFkB inh 77.5 | Jurkat NFkB conf 74.2 | 697 NFkB conf 87.0
C#C[C@]1(O)CCC2C3CCC4=C/C(=N/OCC(=O)NC(C)C(=O)NC(CCSC)C(=O)O)CC[C@]4(C)C3CC[C@@]21C (some centres not stated)	none
CC[C@@H]1C=CC=CC[C@H](C)[C@@H](O)[C@@H](C)C(=O)[C@H](C)[C@@H](O)[C@H](C)C(=O)[C@H](C)[C@@H](O)[C@H](C)C=CC(=O)O[C@H]2[C@@H](C)[C@@H](CC1)O[C@@]1(CC[C@@H](C)[C@@H](C[C@H](C)O)O1)[C@@H]2C	Jurkat NFkB inh 53.0 (no result: Gli-Sufu antag) | Jurkat NFkB conf inactive
CC1=CC(=C2C(=O)NC(=S)NC2=O)C=C(C(F)(F)F)N1Cc1ccccc1	Jurkat NFkB inh 69.8 | Jurkat NFkB conf inactive
O=C(Nc1ccc(C(F)(F)F)cc1)c1cccn(Cc2ccc3c(c2)OC(F)(F)O3)c1=O	Jurkat NFkB inh 54.1 | Jurkat NFkB conf inactive
Nc1ccccc1C(=O)OCCOc1ccccc1	none | Jurkat NFkB conf inactive | 697 NFkB conf inactive
